# Reference: PubChem BioAssay AID652105 (National Center for Advancing Translational Sciences (NCATS), 2013)
# In all, about 330,000 compounds went through this assay and about 4,100 (1.2%) were called active. Not shown: some 2% with an inconclusive outcome. For the sample, actives were picked, then their nearest neighbours and some compounds at random. Unmarked numbers belong to inactive results. Rule for the calls: active = max response of -50% or lower; inconclusive = between -30% and -50%; inactive = -30% or higher.
# Target: Phosphatidylinositol 5-phosphate 4-kinase type-2 alpha (Homo sapiens) (UniProt P48426)
# Test: qHTS for Inhibitors of phosphatidylinositol 5-phosphate 4-kinase (PI5P4K); note: value at the top dose of about 77 µM
# Conditions: PI5P4Kalpha enzyme, ADP-Glo luminescence, 60 min; active compounds read low
# Summary of the method: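 Luminescence from ADP-Glo served as readout of PI5P4Kalpha activity in a qHTS format. Reaction: enzyme, substrate, compound, ATP at 5 microM final, 60 min at RT.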
# % is set by controls: 0 for no effect and ±100 for the full control effect.
# Sequence of Phosphatidylinositol 5-phosphate 4-kinase type-2 alpha (Homo sapiens) (P48426 whole entry, looked up): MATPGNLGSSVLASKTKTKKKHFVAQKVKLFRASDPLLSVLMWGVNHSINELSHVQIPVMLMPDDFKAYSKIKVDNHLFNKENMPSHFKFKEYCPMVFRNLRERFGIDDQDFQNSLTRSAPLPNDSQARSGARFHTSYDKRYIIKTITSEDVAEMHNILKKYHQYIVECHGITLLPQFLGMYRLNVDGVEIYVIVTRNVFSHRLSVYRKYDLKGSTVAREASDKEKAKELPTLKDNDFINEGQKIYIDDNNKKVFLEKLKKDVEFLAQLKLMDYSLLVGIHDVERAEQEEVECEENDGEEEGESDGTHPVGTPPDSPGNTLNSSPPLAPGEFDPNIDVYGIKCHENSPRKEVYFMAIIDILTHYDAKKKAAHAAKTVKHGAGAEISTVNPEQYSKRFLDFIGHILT
row,Structure (SMILES),max response
1,COc1cc(NC(=O)COc2ccccc2Cl)ccc1NC(=O)C(C)C,-11.3%
2,CC[C@@H]1Cc2cc(O)ccc2C2=C1c1ccc(O)cc1C[C@H]2CC,-54.7% (active)
3,CCOC(=O)C1Nc2ccc(C(F)(F)F)cc2C2C=CCC12 (configuration not stated),-55.4% (active)
4,COc1ccc(NC(=O)C2Cc3c(-c4ccc(Cl)cc4)ccnc3O2)cc1 (configuration not stated),-2.22%
5,O=C(Nc1ccc(OCCO)cc1)c1csc([C@H]2C[C@H](O)[C@@H](CO)O2)n1,-3.56%
6,CC(Sc1ccc(S(=O)(=O)N2CCN(C)CC2)cn1)C(=O)NC1CCCC(C)C1C (configuration not stated),0.777%
7,CCCNC(=O)c1cc2c(c(-c3cccc(-c4ccc(C#N)cc4)c3)n1)[C@@H](CCO)N(C(=O)CC)C2,-0.337%
8,O=C(Nc1ccc(N2CCOCC2)cc1)c1cccc2c(-c3ccc(F)c(F)c3)coc12,5.02%
9,COC(=O)[C@@]12C[C@@H](CC(=O)NCCCCc3ccccc3)C(=O)N(Cc3ccccc3)C1=CCC(C)(C)C2,14.2%
10,CC1CCN(c2ccc3c(c2)S(=O)(=O)c2cc(C(=O)O)ccc2C3=O)CC1,-56.6% (active)
11,O=S1(=O)CCN(C2CCCCCCCCCCC2)CC1,7.96%
12,COC(=O)[C@]12CCCCC=C1N(CCC1=CCCCC1)C(=O)[C@H](CC(=O)NCC1CCCCC1)C2,7.3%
13,O=C(COc1ccc(Br)cc1)OCC(=O)c1ccc[nH]1,1.45%
14,CCCNC(=O)C1(C)CCN(Cc2csc(-c3ccc(Cl)cc3)n2)C1 (configuration not stated),-11.7%
15,COc1ccc(CCCNC(=O)C2Cc3c(-c4cccc(C(N)=O)c4)ccnc3O2)cc1 (configuration not stated),-10.3%
16,COc1ccc(C(=O)N2CCCCC2c2cc(C(=O)Nc3ccc(F)c(Cl)c3)no2)cc1 (configuration not stated),-6.25%
17,COc1cccc(-c2cc(NC(C)=O)c3ncc(-c4cccc(C(C)=O)c4)n3c2)c1,-0.237%
18,Cc1nn(-c2ccc([N+](=O)[O-])cc2)c(N)c1-c1ccccc1,-3.48%
19,CCOc1ccccc1Nc1ccc(C(=O)O)cc1[N+](=O)[O-],-1.68%
20,Cc1ccc(S(=O)(=O)/N=C2\C=C(NS(=O)(=O)c3ccc(C)cc3)C(=O)c3ccccc32)cc1,-25.4%
21,COc1ccc(N(C(=O)c2cccnc2)S(=O)(=O)c2ccc3c(c2)n(C)c(=O)n3C)cc1,-3.4%

row,Structure (SMILES),max response
1,Clc1cccc(Cc2c(-c3cccc(Cl)c3)nc3ccc(Cl)cn23)c1,-3.6%
2,O=C(NN=Cc1ccc(N2CCOCC2)cc1)c1cc2ccccc2cc1O,-58.2% (active)
3,O=C(NC1CCCCC1)C(c1cc2ccccc2o1)n1c(=O)c(-c2ccco2)nc2ccccc21 (configuration not stated),-75.5% (active)
4,CCOc1ccc2nc(N(CCN(C)C)C(=O)c3ccc4ccccc4c3)sc2c1,-3.3%
5,CCC(=O)N1Cc2cc(C(=O)NCc3cccc(F)c3)nc(-c3cccc(C4=CCCC4)c3)c2[C@H]1CCO,-0.668%
6,CCC(=C/c1sc2ccc3ccccc3c2[n+]1C)/C=C1\Sc2ccc3ccccc3c2N1C,-90.2% (active)
7,O=Cc1cn(CCOc2ccc(F)cc2)c2ccccc12,7.27%
8,CCCCC(=O)N(C)c1c(CC)nc2c(OCc3ccc(S(C)(=O)=O)cc3)cccn12,-1.42%
9,Nc1nc(CSc2nnnn2-c2ccccc2)nc(Nc2ccccc2)n1,2.21%
10,COc1ccc(-c2cc3ccc(OCc4nn[nH]n4)cc3oc2=O)cc1,-28.7%
11,COc1ccc(S(=O)(=O)Nc2ccc3c(c2)OCO3)cc1Cl,-4.52%
12,COc1ccc(S(=O)(=O)/N=C2\C=C(NS(=O)(=O)c3ccccc3)C(=O)c3ccccc32)cc1,-64.4% (active)
13,Cn1c(SCC(=O)NC2CCCCC2)nnc1-c1cc2ccccc2o1,1.01%
14,COc1ccc(C2=NN(c3nc4ccccc4s3)C(=O)C2)cc1,-57.5% (active)
15,CCCCN(C=O)c1c(CC)nc2c(OCc3ccccc3C(=O)OC)cccn12,-7.91%
16,Cc1cc(=O)n2[nH]c(-c3sccc3-n3c(C)ccc3C)cc2n1,-57.4% (active)
17,C=CCC[C@@H](CCCCC)OC(=O)/C=C/[C@@H](O)[C@H](O)C[C@H](O)CC=C,17.3%
18,O=C(NCc1ccco1)c1cccc(-c2ccc3nncn3c2)c1,5.11%
19,COc1cc(/C=C2\C(=N)N3N=C(CC(=O)N4CCOCC4)SC3=NC2=O)cc(OC)c1OC,1.99%
20,Fc1ccc(COc2cccc(-c3n[nH]c(=S)o3)c2)cc1,-51.9% (active)
21,Cc1ccc(S(=O)(=O)NCCSc2ccccc2)cc1[N+](=O)[O-],-4.48%

row,Structure (SMILES),max response
1,CC(C)CNC(=O)C1(C)CCCN1C(=O)CSc1ccccc1 (configuration not stated),-2.54%
2,CCN(CC)c1ccc(C(=O)N/N=C/c2ccc(N3CCOCC3)cc2)cc1,-1.97%
3,CC1=C(C(=O)N2CCOCC2)CC(CC(=O)NCCCN(C)C)C(=O)N1Cc1ccc(C(C)(C)C)cc1 (configuration not stated),1.54%
4,O=C(NC(Cc1ccccc1)C(=O)N1CCCC(C(F)(F)F)C1)c1ccccc1 (configuration not stated),11.8%
5,Cn1nnnc1SCC(=O)Nc1nc2ccccc2s1,5.87%
6,COc1ccc(NC(=O)CNC(=O)Cc2ccccc2)cc1OC,-2.31%
7,CC1(C(=O)NS(=O)(=O)c2cccs2)CCN1C(=O)Cc1ccc(-c2ccccc2)cc1 (configuration not stated),-0.507%
8,CN(C)c1cc(-c2ccc(F)cc2)oc(=O)c1Cl,-9.22%
9,CCCCNC(=O)C[C@@H]1C[C@@]2(C(=O)OCC)CCC=C2N(Cc2ccco2)C1=O,-0.539%
10,Cc1cc(Cl)ccc1-c1nc(NCCN(C)C)nc2ccsc12,2.25%
11,CCN(CC)CCNC(=O)c1ccc(NC(=O)c2cc(-c3ccncc3)nc3ccccc23)cc1,-5.2%
12,CCCS(=O)(=O)NC(=O)C1(C)CCCN(C(=O)c2cccs2)C1 (configuration not stated),5.25%
13,CCOc1ccc(CCN2C(=O)c3cccnc3C2=O)cc1OCC,-0.64%
14,CC(=O)c1ccc(S(=O)(=O)N2CCN(C(=O)/C=C/c3ccc4ccccc4n3)CC2)cc1,-58.5% (active)
15,C=C1C(=O)[C@]23C[C@H]1CCC2[C@@]1(C)C(C[C@@H]3O)[C@](C)(C(=O)O)CC[C@@H]1O (some centres not stated),3.48%
16,Cc1ccc(C2=N/C(=C\c3ccc(OS(=O)(=O)c4ccc(C)cc4)cc3)C(=O)O2)cc1,-1.18%
17,CC1(C(=O)Nc2cccc3c2CCCC3)CCN1C(=O)C1(c2ccccc2)CC1 (configuration not stated),20.1%
18,O[C@H]1C[C@H](c2ccc(Cl)cc2)N(Cc2cccs2)C[C@@H]1n1cc(C2CC2)nn1,16.1%
19,O=C(/C=C/c1c(Cl)cccc1Cl)NCc1ccccc1,3.82%
20,CCOc1ccc(-n2c(O)c(/C=N/c3ccnn3Cc3ccncc3)c3ccccc3c2=O)cc1,1.64%
21,Cc1ccc(NC(=O)Cn2c(C)csc2=O)cc1,6.3%

row,Structure (SMILES),max response
1,CCNC(=O)c1cc2c(c(-c3cccc(-c4cncnc4)c3)n1)[C@H](CCO)N(C(C)=O)C2,1.34%
2,COCCNC(=O)C1CCCN(Cc2ccccc2Cl)CC1 (configuration not stated),0.686%
3,CN(C)C(=O)N=NC(=O)N(C)C,-58.3% (active)
4,CCCCC[C@H](C)N1C[C@@H](COCc2ccccc2)Oc2cc(N3CCC[C@@H]3CO)ccc2S1(=O)=O,11.7%
5,O=C1CCCC(O)=C1N=Nc1ccc(S(=O)(=O)N2CCOCC2)cc1,-20.1%
6,O=C(CCCN1C(=O)/C(=C/c2ccccc2)SC1=S)Nc1ccc(O)cc1,0.839%
7,COc1ccc(-c2cc3nc(NCCOc4ccccc4)ccn3n2)cc1,23.5%
8,CC(=O)OCC(C)n1c(=O)c2ccccc2n1C(C)=O (configuration not stated),-0.324%
9,CCn1c(SC)nc(O)c(C(c2ccc(OC)c(O)c2)c2c(O)nc(SC)n(CC)c2=O)c1=O,-12.5%
10,COc1ccc(S(=O)(=O)c2c[nH]c(=S)[nH]c2=O)cc1Cl,-71.5% (active)
11,COc1cc(O)c2c(=O)c3c(O)c(O)ccc3oc2c1OC,-7.12%
12,COc1cccc(-c2cnc3c(NC(C)=O)cc(-c4cccc(NC(C)=O)c4)cn23)c1,-7.23%
13,Cc1ccc(Cn2c(C)nc3c(c2=O)c2nc4ccccc4nc2n3Cc2ccco2)cc1,-62.3% (active)
14,CC(=O)N(CC1CCCO1)C1(C(=O)NC2CCCC2)CCCCC1 (configuration not stated),8.44%
15,CCOC(=O)[C@]12CCCC=C1N(Cc1ccc(Cl)cc1Cl)C(=O)[C@H](CC(=O)N1CCCCC1)C2,12%
16,O=C(COc1ccc(-n2cnnn2)cc1)Nc1ccccc1Cl,-51.4% (active)
17,Cc1cc(NC(=O)CN2CCCC(C)C2)n(-c2nc3ccccc3s2)n1 (configuration not stated),14.1%
18,CC(C)(C)S(=O)N1Cc2cc(C(=O)NCCCN3CCOCC3)nc(-c3cccc(-c4cc5ccccc5o4)c3)c2[C@H]1CCO (some centres not stated),0.439%
19,O=C1c2ccccc2C(c2nc3ccccc3[nH]2)N1c1ccccc1 (configuration not stated),-0.58%
